About 8,800 targets were measured; listed, in parts, are those with a hit and a random draw of the rest. About 0.5% of all pairs of compound and target were hits.
The targets below were run with C/C(=N\NC(=O)C1=CC(=CC=C1)S(=O)(=O)N2CCOCC2)/C3=C(C=CC(=C3)Cl)O (assay: log2 fold change, soluble protein after heating vs DMSO (PISA); higher = thermal stabilisation; K562 lysate, 10 uM; active = over 0.2 and 3.5 SD of the protein, either way, in both replicates (recomputed)).
How it was run: (§1)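 Thermal stability, expressed as log-two fold change relative to solvent controls, is given from duplicates. Crude K562 extract in PBS pH 7.4 with 1 mM MgCl2, at 1 mg/mL protein, was treated with 10 μM compound for 30 min and heated in aliquots for 3 min across 48°C-58°C. After pooling, adjustment to 0.5% NP-40 at 4°C and centrifugation at 21,000xg for 90 min, supernatant protein was measured by TMTpro 16plex LC-MS/MS with channel sums equalised.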
Sequence of UniProt P67936 (P67936 whole entry, looked up): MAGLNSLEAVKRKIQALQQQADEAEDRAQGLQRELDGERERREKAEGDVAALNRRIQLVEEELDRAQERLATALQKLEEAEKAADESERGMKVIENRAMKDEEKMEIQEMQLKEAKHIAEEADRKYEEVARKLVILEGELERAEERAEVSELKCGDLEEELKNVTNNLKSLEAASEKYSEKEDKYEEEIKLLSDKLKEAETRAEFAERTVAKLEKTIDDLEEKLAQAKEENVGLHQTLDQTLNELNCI
Sequence of UniProt Q04726 (Q04726 whole entry, looked up): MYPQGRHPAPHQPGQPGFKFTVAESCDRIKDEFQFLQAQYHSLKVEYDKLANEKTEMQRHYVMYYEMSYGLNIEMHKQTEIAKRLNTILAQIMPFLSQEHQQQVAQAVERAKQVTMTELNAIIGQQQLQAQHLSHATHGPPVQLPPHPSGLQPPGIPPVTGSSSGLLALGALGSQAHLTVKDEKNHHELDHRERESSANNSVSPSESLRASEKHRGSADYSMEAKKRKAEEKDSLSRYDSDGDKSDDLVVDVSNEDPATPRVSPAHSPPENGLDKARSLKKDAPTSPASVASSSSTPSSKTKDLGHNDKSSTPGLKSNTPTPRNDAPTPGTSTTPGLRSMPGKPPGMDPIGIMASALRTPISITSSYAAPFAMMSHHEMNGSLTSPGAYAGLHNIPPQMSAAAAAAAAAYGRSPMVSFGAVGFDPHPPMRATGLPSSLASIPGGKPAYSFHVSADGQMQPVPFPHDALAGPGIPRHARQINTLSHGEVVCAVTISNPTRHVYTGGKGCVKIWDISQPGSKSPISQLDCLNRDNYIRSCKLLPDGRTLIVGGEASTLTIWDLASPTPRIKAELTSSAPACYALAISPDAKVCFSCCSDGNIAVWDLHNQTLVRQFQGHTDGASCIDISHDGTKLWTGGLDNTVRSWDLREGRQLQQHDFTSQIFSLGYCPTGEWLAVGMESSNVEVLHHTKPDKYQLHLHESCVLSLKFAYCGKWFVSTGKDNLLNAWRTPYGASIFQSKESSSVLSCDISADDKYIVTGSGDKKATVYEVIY
Sequence of UniProt O95857 (O95857 whole entry, looked up): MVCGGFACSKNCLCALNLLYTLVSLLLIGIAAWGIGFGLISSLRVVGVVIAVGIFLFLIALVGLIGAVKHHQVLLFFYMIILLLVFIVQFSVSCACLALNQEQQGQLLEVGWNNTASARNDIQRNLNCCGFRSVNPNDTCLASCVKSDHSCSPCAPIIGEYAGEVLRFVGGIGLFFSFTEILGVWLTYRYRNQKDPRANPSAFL
Sequence of UniProt P17480 (P17480 whole entry, looked up): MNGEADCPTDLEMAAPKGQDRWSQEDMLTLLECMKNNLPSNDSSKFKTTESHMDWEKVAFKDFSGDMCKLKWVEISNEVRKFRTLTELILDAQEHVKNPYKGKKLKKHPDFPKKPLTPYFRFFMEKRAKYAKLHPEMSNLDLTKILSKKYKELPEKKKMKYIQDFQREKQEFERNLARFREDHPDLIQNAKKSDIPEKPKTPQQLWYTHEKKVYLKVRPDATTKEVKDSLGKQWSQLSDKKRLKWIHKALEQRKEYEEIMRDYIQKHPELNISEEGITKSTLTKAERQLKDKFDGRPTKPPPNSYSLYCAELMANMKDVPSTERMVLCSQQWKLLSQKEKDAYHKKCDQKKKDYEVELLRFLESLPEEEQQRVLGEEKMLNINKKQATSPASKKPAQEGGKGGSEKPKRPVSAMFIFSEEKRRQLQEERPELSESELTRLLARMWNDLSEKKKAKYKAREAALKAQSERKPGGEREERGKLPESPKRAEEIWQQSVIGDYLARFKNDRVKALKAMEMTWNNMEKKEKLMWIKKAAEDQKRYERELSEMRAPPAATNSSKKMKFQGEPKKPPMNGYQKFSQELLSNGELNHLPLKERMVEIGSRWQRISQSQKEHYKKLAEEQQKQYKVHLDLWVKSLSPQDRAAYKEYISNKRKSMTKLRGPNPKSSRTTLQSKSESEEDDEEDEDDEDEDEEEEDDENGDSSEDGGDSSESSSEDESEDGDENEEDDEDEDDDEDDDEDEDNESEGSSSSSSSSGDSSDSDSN
Sequence of UniProt Q9UNY4 (Q9UNY4 whole entry, looked up): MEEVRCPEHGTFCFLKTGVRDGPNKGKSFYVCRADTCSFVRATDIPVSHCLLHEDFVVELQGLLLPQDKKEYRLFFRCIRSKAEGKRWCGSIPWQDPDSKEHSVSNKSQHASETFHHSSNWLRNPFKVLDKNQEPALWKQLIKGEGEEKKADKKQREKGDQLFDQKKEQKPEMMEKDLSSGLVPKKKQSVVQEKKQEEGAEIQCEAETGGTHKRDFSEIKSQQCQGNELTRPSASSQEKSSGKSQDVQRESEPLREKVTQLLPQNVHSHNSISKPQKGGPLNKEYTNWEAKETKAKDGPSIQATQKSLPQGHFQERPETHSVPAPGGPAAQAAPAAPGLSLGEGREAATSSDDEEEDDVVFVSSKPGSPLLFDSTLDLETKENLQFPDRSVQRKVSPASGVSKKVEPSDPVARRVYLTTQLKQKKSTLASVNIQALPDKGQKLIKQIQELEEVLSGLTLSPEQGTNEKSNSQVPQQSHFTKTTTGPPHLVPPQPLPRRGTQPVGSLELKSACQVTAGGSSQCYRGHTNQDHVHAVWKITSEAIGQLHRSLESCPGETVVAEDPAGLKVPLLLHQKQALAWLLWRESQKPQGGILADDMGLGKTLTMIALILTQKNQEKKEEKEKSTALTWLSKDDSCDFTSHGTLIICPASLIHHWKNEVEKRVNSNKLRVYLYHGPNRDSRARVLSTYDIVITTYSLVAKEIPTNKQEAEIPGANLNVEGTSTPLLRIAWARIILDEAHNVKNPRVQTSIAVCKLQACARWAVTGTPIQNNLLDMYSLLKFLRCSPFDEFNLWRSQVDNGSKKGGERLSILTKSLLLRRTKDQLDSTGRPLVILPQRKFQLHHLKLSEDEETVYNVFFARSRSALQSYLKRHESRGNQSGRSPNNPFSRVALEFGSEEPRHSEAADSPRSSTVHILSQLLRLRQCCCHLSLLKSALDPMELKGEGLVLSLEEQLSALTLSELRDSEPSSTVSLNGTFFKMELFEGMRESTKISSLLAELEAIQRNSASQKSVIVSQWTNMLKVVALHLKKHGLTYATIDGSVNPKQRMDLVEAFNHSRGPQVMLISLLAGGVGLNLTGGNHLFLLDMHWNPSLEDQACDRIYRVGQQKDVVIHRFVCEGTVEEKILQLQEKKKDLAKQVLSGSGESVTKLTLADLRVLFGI
Sequence of UniProt Q96DX7 (Q96DX7 whole entry, looked up): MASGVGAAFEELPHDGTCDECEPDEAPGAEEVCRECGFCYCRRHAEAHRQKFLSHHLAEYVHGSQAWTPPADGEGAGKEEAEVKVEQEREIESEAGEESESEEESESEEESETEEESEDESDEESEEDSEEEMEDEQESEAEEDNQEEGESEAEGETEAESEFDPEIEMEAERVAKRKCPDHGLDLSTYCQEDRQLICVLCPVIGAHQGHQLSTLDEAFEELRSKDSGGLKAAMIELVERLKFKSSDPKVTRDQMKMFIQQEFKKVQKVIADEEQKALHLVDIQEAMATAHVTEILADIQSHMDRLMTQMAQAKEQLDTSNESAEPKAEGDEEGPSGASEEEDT
Sequence of UniProt Q9NX07 (Q9NX07 whole entry, looked up): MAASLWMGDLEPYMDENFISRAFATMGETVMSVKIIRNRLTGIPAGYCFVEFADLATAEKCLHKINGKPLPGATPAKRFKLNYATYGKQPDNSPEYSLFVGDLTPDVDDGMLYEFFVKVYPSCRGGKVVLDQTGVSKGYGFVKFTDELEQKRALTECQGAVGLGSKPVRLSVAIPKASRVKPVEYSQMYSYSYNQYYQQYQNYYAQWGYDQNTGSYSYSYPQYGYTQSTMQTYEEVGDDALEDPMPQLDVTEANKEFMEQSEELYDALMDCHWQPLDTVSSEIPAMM
Sequence of UniProt Q9BRZ2 (Q9BRZ2 whole entry, looked up): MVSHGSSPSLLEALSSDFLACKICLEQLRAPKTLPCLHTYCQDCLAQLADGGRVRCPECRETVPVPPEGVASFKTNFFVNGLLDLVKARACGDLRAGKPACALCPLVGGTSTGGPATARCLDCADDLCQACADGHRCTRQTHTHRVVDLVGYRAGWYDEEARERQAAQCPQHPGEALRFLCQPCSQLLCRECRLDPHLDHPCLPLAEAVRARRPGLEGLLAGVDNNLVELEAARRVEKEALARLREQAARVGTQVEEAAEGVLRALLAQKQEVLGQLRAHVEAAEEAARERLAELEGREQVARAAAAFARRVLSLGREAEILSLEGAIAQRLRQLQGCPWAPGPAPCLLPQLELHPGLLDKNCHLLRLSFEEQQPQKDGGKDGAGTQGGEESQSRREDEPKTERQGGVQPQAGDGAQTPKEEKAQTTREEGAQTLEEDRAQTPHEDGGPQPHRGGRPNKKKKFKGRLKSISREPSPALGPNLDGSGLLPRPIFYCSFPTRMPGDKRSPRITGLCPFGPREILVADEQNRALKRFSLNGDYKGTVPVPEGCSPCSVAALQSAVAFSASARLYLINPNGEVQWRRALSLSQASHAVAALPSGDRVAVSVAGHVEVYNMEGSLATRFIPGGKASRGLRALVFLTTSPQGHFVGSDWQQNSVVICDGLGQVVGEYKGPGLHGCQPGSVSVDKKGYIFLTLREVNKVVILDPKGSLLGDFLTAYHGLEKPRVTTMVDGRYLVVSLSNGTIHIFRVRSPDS
Sequence of UniProt Q96F44 (Q96F44 whole entry, looked up): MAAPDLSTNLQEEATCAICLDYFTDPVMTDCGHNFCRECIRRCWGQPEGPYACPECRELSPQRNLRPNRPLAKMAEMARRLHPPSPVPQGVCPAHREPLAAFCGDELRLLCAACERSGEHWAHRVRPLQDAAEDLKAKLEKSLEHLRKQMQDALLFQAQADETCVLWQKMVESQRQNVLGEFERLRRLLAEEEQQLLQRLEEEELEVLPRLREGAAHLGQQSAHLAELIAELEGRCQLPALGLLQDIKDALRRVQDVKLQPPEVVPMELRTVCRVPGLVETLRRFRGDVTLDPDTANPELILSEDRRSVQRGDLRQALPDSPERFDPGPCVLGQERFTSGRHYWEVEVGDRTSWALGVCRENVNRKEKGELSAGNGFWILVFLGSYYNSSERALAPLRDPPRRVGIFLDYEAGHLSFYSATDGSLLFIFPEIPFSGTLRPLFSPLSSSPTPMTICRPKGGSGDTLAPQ
TSPAN13 (UniProt O95857) was tested, and the log2 fold change was 0.053 (inactive). With TLK2 isoform 2 (UniProt Q86UE8) the log2 fold change was -0.076 (inactive). TDRKH (UniProt Q9Y2W6) was tested, and the log2 fold change was 0.023 (inactive). In the case of TRIM33 isoform 2 (UniProt Q9UPN9), the log2 fold change is reported as -0.016 (inactive). UBR4 (UniProt Q5T4S7) was tested, and the log2 fold change was 0.039 (inactive). With TRIM44 (UniProt Q96DX7) the log2 fold change was 0.067 (inactive). TMEM87A (UniProt Q8NBN3) was tested, and the log2 fold change was -0.021 (inactive). In the case of UBAP2L isoform 5 (UniProt Q14157), the log2 fold change is reported as -0.019 (inactive). For UBTF (UniProt P17480), the log2 fold change was 0.015 (inactive). TRIM56 (UniProt Q9BRZ2) was tested, and the log2 fold change was -0.021 (inactive). TRNAU1AP (UniProt Q9NX07) was tested, and the log2 fold change was 0.083 (inactive). With TLE3 isoform 4 (UniProt Q04726) the log2 fold change was -0.025 (inactive). TPM4 isoform 2 (UniProt P67936) was tested, and the log2 fold change was 0.011 (inactive). For TTF2 (UniProt Q9UNY4), the log2 fold change was -0.003 (inactive). For TUBB6 (UniProt K7ES63), the log2 fold change was 0.058 (inactive). TTI1 (UniProt O43156) was tested, and the log2 fold change was 0.033 (inactive).

The targets below were run with C1=CC(=CC=C1C2=NC3=C(N2)C=C(C=C3)C(=O)N)OC4=CC=C(C=C4)Cl in the same assay as above.
How it was run: as §1
UBXN2B (UniProt Q14CS0) was tested, and the log2 fold change was 0.073 (inactive). For TRAF2 isoform 2 (UniProt Q12933), the log2 fold change was 0.008 (inactive). In the case of TMOD1 (UniProt P28289), the log2 fold change is reported as 0.018 (inactive). For TPD52L2 isoform 7 (UniProt O43399), the log2 fold change was 0.085 (inactive). TMEM199 (UniProt Q8N511) was tested, and the log2 fold change was -0.034 (inactive). For TBCE (UniProt Q15813), the log2 fold change was -0.016 (inactive). With TDRD3 isoform 3 (UniProt Q9H7E2) the log2 fold change was -0.019 (inactive). With TRIM33 (UniProt H0Y612) the log2 fold change was 0.05 (inactive). With TGOLN2 isoform 7 (UniProt O43493) the log2 fold change was 0 (inactive). With TBL3 (UniProt Q12788) the log2 fold change was -0.071 (inactive). With TECR (UniProt Q9NZ01) the log2 fold change was -0.113 (inactive). In the case of TTK (UniProt P33981), the log2 fold change is reported as 0.09 (inactive). In the case of TBL2 (UniProt Q9Y4P3), the log2 fold change is reported as -0.027 (inactive). TPP2 (UniProt P29144) was tested, and the log2 fold change was 0.01 (inactive). In the case of UBAP2 (UniProt Q5T6F2), the log2 fold change is reported as 0.032 (inactive). For TMEM14C (UniProt Q9P0S9), the log2 fold change was 0.046 (inactive). With TPM4 (UniProt P67936) the log2 fold change was 0.005 (inactive). For TBK1 (UniProt Q9UHD2), the log2 fold change was -0.03 (inactive). For TMPO (UniProt P42166), the log2 fold change was 0.012 (inactive). For TFPI (UniProt P10646), the log2 fold change was 0.011 (inactive). In the case of TRIM11 (UniProt Q96F44), the log2 fold change is reported as -0.008 (inactive). With TRIM25 (UniProt Q14258) the log2 fold change was 0.028 (inactive). With TRAPPC12 (UniProt Q8WVT3) the log2 fold change was -0.048 (inactive). TSPAN13 (UniProt O95857) was tested, and the log2 fold change was 0.06 (inactive). With TLK2 isoform 2 (UniProt Q86UE8) the log2 fold change was 0.054 (inactive). With TDRKH (UniProt Q9Y2W6) the log2 fold change was -0.017 (inactive). With TRIM33 isoform 2 (UniProt Q9UPN9) the log2 fold change was 0.014 (inactive). In the case of UBR4 (UniProt Q5T4S7), the log2 fold change is reported as -0.016 (inactive). For TRIM44 (UniProt Q96DX7), the log2 fold change was -0.016 (inactive). For TMEM87A (UniProt Q8NBN3), the log2 fold change was 0.01 (inactive). For UBAP2L isoform 5 (UniProt Q14157), the log2 fold change was 0.035 (inactive). UBTF (UniProt P17480) was tested, and the log2 fold change was 0.018 (inactive). With TRIM56 (UniProt Q9BRZ2) the log2 fold change was 0.021 (inactive). For TRNAU1AP (UniProt Q9NX07), the log2 fold change was -0.037 (inactive). For TLE3 isoform 4 (UniProt Q04726), the log2 fold change was 0.03 (inactive). In the case of TPM4 isoform 2 (UniProt P67936), the log2 fold change is reported as -0.048 (inactive). In the case of TTF2 (UniProt Q9UNY4), the log2 fold change is reported as 0.063 (inactive). For TUBB6 (UniProt K7ES63), the log2 fold change was -0.06 (inactive). TTI1 (UniProt O43156) was tested, and the log2 fold change was -0.049 (inactive).
